Rows were chosen to be rich in hits. Some 11% of all compounds tested hit in one or more screens of this group.
PNC assembly inh – perinucleolar compartment assembly inhibition; PC3M PTB-GFP, PNC prevalence imaging, 16 h; active compounds read low; activity change (PNC), negative = inhibition, % at 10 µM; hit rate 3.1% among 140,000;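 active means readout at or below -70, meaning at least 70% loss of cells showing the perinucleolar compartment, a nuclear body marking cancer cells; inconclusive means readout between -30 and a set limit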
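PC3M cells stably expressing PTB-GFP, 750–1000 cells/well, treated 16 h at 37 °C with compound (23 nl of library stock), in duplicate. After paraformaldehyde fixation and Hoechst stain, imaged at 20x; PNC prevalence scored by image analysis.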
HPGD block – blocks human HPGD enzyme activity. Potency, µM, most hits filed as inhibitors. AID 894. hit rate 4.3% among 150,000. purified HPGD, NADH fluorescence kinetic, PGE2 substrate. P15428
Target sequence (P15428 whole entry, looked up): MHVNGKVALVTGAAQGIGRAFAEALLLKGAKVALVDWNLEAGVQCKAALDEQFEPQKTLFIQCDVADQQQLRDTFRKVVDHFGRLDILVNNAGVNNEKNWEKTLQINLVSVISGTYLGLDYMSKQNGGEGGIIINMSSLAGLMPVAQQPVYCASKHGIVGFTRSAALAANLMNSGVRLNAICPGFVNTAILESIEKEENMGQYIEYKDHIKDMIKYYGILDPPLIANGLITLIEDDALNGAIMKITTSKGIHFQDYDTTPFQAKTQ
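20 nM HPGD preincubated 15 min at room temperature with compound in 50 mM Tris-HCl pH 8, 0.01% Tween 20. Started with 1 mM NAD+ and 30 uM prostaglandin E2; NADH fluorescence (360/450 nm) read 5 times over 30-s intervals, last minus first.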
ALDH1A1 inh – inhibitors of human aldehyde dehydrogenase 1A1 | AID 1030 | P00352 | hit rate 7.3% among 220,000 | Purified ALDH1A1, NADH fluorescence, propionaldehyde substrate | Potency, µM (series often up to 75.3 µM), usual class: inhibitors
Numbers stand for hits; 0 = inactive; ? = inconclusive; - = no result shown; [ ] = another dose, or the depositor's remark. Unless noted, the call rests on the fitted dose curve; in most records, active means well fitted inhibition curve with a large enough effect (not every such curve was filed as active); inconclusive means small, poorly fitted or top-dose-only effect, or another doubt; inactive means no such curve, though single readings can be large or run the other way.

SMILES | PNC assembly inh | HPGD block | ALDH1A1 inh
c1ccc2c(c1)ncn2Cc1nnc2sc(-c3ccc4c(c3)OCO4)nn12 | 0 | ? | ?
Cc1ccc(NC(=S)Nc2ccc3nc(-c4ccccn4)c(-c4ccccn4)nc3c2)cc1C | ? | 0 | 17.8µM
CCOc1ncccc1C(=O)NCc1ccc(C)cc1 | ? | 15.8µM | 0
CCOC(=O)/C(C#N)=C1\C=CN(C)C(C)=N1 | -100.0 | 0 | 0
O=C(CN(Cc1ccco1)C(=O)CNS(=O)(=O)c1ccccc1)NC1CCCCC1 | ? | 0 | 0
CCOC(=O)c1c(NC(=O)Cc2cccs2)sc(C)c1C | 0 | ? | 12.6µM
CN1CCN(C(=S)NC(=O)c2ccc(Cl)cc2)CC1 | - | - | 18µM
Clc1ncnc2scc(-c3ccc(Br)cc3)c12 | 0 | 0 | 0
Cc1csc(NC(=O)c2cc(-c3ccccc3)nc3ccccc23)n1 | 0 | - | 0
O=[N+]([O-])c1cc(Cc2cc([N+](=O)[O-])c3cccnc3c2O)c(O)c2ncccc12 | - | 0 | ?
CC1CCN(CCC(=O)N2CCCc3c2c(=O)oc2ccc(O)cc32)CC1 | 0 | 0 | 2.2µM
Cc1c(C(=O)O)oc2ccc(S(=O)(=O)NCCC3=CCCCC3)cc12 | 0 | ? | 0
O=C(Cn1nnc(-c2cc(C(F)(F)F)cc(C(F)(F)F)c2)n1)NNC(=S)Nc1ccc(Cl)cc1 | - | - | 1.26µM
O=[N+]([O-])c1ccc(/C=C/C2=NN(c3ccccc3)C(c3ccco3)C2)o1 (centres undefined) | - | - | 0
CCN(C(=O)c1ccccc1)c1ccc([N+](=O)[O-])cc1 | 0 | 0 | 5µM
Cc1ccccc1NC(=S)N(Cc1ccccc1)Cc1cccs1 | - | - | 0
Cc1ccc2nc(C(Cl)(Cl)Cl)nc(N/N=C/c3ccncc3)c2c1 | - | - | 0
CCc1ccccc1NC(=O)N1CCC(NC(=O)C(Cc2ccccc2)NC(C)=O)CC1 (centres undefined) | - | - | 0
COc1ccc(NC(=O)c2cc(Br)c(Br)s2)cn1 | - | - | 0
O=C(CSc1cccc[n+]1[O-])NCC1CCCCC1 | - | - | 0
c1ccc(-c2csc3ncnc(NCCN4CCOCC4)c23)cc1 | 0 | 0 | 0
Cc1ccc(CSc2nc3ccccc3c(=O)[nH]2)cc1 | - | - | 0
COc1cc2c(C(=O)Nc3ccc4c(c3)OCO4)cn(CC(C)C)c(=O)c2cc1OC | 0 | 0 | ?
COc1cc(C(C)=O)ccc1OCC(O)CN1CCN(S(=O)(=O)c2ccccc2)CC1 (centres undefined) | 0 | 0 | 28.2µM
Cc1c(Br)c([N+](=O)[O-])nn1C(C)C(=O)Nc1c(C)n(C)n(-c2ccccc2)c1=O (centres undefined) | 0 | 0 | 0
SMILES | PNC assembly inh | HPGD block | ALDH1A1 inh
CCn1cnc2c(cnn2-c2ccccc2)c1=O | ? | 0 | 0
CCOC(=O)C1CCCN(C(=O)c2ccco2)C1 (centres undefined) | 0 | 0 | 8.91µM
Cc1c(C)c2c(c(C)c1O)CCC(C)(CCCC(C)CCCC(C)CCCC(C)C)O2 (centres undefined) | - | 0 | 0
N#C/C(=C\c1ccco1)C(=O)Nc1cccc2ncccc12 | 0 | 0 | 0
COc1ccccc1NC(=S)NNC(=O)c1ccccc1Br | ? | 0 | ?
O=C1C[C@H](c2ccccc2)[C@@H](c2ccc(Br)cc2)O1 | - | - | 0[13.5 µM]
O=C(COc1cccnc1[N+](=O)[O-])NCc1cccs1 | - | - | 0
CCN(CC)CCCNC(=O)c1ccc(N2CCCCC2)c(NS(=O)(=O)c2ccc(C)cc2)c1 | - | - | 14µM
CCC(=O)Nc1cc(C(=O)OC(C(=O)c2ccc(C)c(C)c2)c2ccccc2)ccc1C (centres undefined) | 0 | 0 | 0
NC(=O)c1nnn(Cc2cc(Cl)c(C(=O)c3ccc(Cl)cc3)c(Cl)c2)c1N | - | 0 | 0[13.5 µM]
CC(C)c1ccc(NC(=O)COC(=O)[C@H](CCC(N)=O)NC(=O)c2ccc(F)cc2)cc1 | 0 | 0 | ?
Cc1nc2c3cc(F)ccc3n(CCN3CCCCC3)c2s1 | - | - | 0
CC1CCCN(C(=O)CSc2nnc3n(C4CCCC4)c(=O)c4ccccc4n23)C1 (centres undefined) | 0 | 20µM | 7.9µM
Cc1cc(C)c(N(C(=O)Cn2nnc3ccccc32)C(C(=O)NC(C)(C)C)c2ccsc2)c(C)c1 (centres undefined) | 0 | 0 | 0
O=[N+]([O-])c1cc(-c2cnc3ccccc3n2)ccc1Oc1ccc(Br)cc1 | -106 | 0 | 0
CCCCCCCCCCCCCCC(C(=O)O)C(O)(CC(=O)OC)C(=O)O (centres undefined) | - | 16µM | 0
O=[N+]([O-])c1ccc(Oc2ccc(-c3cnc4ccccc4n3)cc2[N+](=O)[O-])cc1 | 0 | 0 | 0
O=C(CN1CCN(C(=O)c2ccco2)CC1)Nc1cc(Cl)ccc1Cl | 0 | 0 | 0
O=C(NNC1=C(C(=O)C(F)(F)F)CCC1)c1ccccc1O | ? | 0 | 0
CC(/C=C/c1ccccc1)=N/NC(=O)c1cccc(Br)c1 | - | - | 0
